Only some compounds are listed: those with a hit (about 7.7% of all), similar ones and a draw of the others.
Tb PYK inh – blocks Trypanosoma brucei pyruvate kinase. Q57TT1. TbPYK enzyme, Kinase-Glo Plus ATP luminescence, 45 min. Potency, µM (titrated, usually from 76.8 µM), for inactives: at the top dose activity, negative = inhibition, hits mostly inhibitors. 0.12% of 410,000 active. AID 624173; further: potency means the concentration at half of the fitted maximal effect; nearly all actives have a fitted effect of over 50% in size
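Screened from lowest to highest concentration, compounds were pinned into TbPYK/substrate mixtures, and ADP (130 uM final) was added. Plates sat at room temperature for 45 min prior to Kinase-Glo Plus detection by luminescence.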
RE007 growth inh – less growth of the S. pombe RE007 Vpr strain | Potency, µM (series often up to 92.2 µM), for inactives: top-dose activity change, negative = less growth, actives largely listed as inhibitors | S. pombe RE007 Vpr strain, BacTiter-Glo ATP luminescence, 24 h | 0.21% of 360,000 active | AID 651644; active means well fitted falling curve with a large enough effect; inconclusive means small, poorly fitted or top-dose-only effect; inactive means no such curve, though single readings can be large or run the other way; further: potency means the concentration at half of the fitted maximal effect; nearly all actives have a fitted effect of over 50% in size
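Fission yeast RE007 carrying one integrated HIV-1 vpr copy, seeded at OD 0.01 in PMG+AL medium with 23 nL pinned compound. Grown 24 h at 30 degrees; viability read by BacTiter-Glo luminescence after 5 min.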
HCMV inh – inhibitors of human cytomegalovirus | activity change, negative = inhibition, % at 57.5 µM | HFF cells, HCMV-luciferase reporter, 72 h; stronger effect = lower value | 4.5% of 410,000 active; in the data active means activity change below about -60%; inconclusive means no clear call, values can overlap the other calls; inactive means above about -39%
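Inhibition of viral replication was scored as loss of reporter luminescence in HFFs infected with HCMV-luciferase (MOI 1 PFU/cell) for 72 h; compounds tested at 2 doses, normalized to buffer and Salinomycin controls.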
FMDV inh – blocks foot and mouth disease virus; FMDV antiviral cell-based qHTS; Potency, µM (series often up to 57.9 µM), for inactives: top-dose activity change, negative = inhibition, most hits filed as inhibitors; 1.2% of 410,000 active; AID 1159524; calls by dose curve; tested in HEK293T cells; further: read-out not given here; potency means the concentration at half of the fitted maximal effect; nearly all actives have a fitted effect of over 45% in size
FBPA Giardia inh – Giardia lamblia aldolase inhibition; 0.71% of 290,000 active; Potency, µM (top dose mostly 59.6 µM), for inactives: at the highest dose activity, negative = inhibition, usual class: inhibitors; A8B2U2; purified Giardia FBPA; AID 2451; further: potency means the concentration at half of the fitted maximal effect; nearly all actives have a fitted effect of over 55% in size
Target sequence (A8B2U2 whole entry, looked up): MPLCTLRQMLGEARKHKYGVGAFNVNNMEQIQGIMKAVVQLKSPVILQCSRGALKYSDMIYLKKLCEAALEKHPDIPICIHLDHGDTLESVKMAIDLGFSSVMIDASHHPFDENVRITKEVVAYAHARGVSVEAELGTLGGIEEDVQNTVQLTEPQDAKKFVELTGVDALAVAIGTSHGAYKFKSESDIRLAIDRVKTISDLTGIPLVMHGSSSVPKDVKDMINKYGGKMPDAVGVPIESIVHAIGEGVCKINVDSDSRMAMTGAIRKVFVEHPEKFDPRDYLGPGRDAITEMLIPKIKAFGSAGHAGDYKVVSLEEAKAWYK
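40 nM FBPA preincubated 10 min at RT with compound (up to 57.5 uM final), then substrate plus GAPDH/TPI/NAD/arsenate coupling and diaphorase/resazurin added. Fluorescence read after 20 min at RT, 525/598 nm.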
Sm TGR inh – S. mansoni TGR enzyme inhibition. Q962Y6. purified TGR, DTNB reduction, TNB absorbance 405 nm. Potency, µM (highest dose often 114 µM), without a hit: at the highest dose activity change, negative = inhibition, most hits filed as inhibitors. 3% of 360,000 active. AID 485364; further: potency means the concentration at half of the fitted maximal effect; nearly all actives have a fitted effect of over 60% in size
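TGR 20 nM + NADPH 100 uM (dispensed conc.), cpd preinc 15 min RT; start with NADPH (500 uM addition) then DTNB (15 mM addition). Kinetic TNB absorbance, 405 nm filter. Four-parameter Hill fit across titration.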
* marks the source's active call; other numbers are inactive results; ? = inconclusive; / = no result given; [ ] = remark or other dose. Unless noted, the call rests on the fitted dose curve; in most records, active means well fitted curve in the direction sought with a large enough effect; inconclusive means small, poorly fitted or top-dose-only effect, or another doubt; inactive means no such curve, though single readings can be large; an effect the other way counts as inactive or inconclusive. On the % scale 0 is the no-effect control and ±100 the full control effect.

SMILES	Tb PYK inh	RE007 growth inh	HCMV inh	FMDV inh	FBPA Giardia inh	Sm TGR inh
CC(=O)NC(c1ccco1)c1cc(Cl)c2ccccc2c1O (stereo not given)	1.5%	/	4.1	-15.6%	/	63.1µM*
CC(=O)c1c(C)[nH]c(C(=O)OCC(=O)Nc2ccc3[nH]c(=O)[nH]c3c2)c1C	-1.3%	19.8%	63.6	15.2%	/	-16.2%
O=C(Nc1ccc(OCC(=O)N2CCC(Cc3ccccc3)CC2)cc1)c1ccco1	-19.8%	-3.0%	-83.2*	-15.7%	-2.2%	0.0%
COc1ccc(CC(=O)OCC(=O)N2N=C(c3ccccc3)CC2c2ccc(OC)cc2)cc1 (stereo not given)	-9.2%	/	-8.9	3.6%	-3.6%	-15.7%
COc1ncc2nc(-c3ccc(F)cc3)c(=O)n(Cc3cccs3)c2n1	/	/	/	-4.5%	-1.5%	/
CSc1ccc(C2Nc3cccc4cccc(c34)N2)cc1	-12.4%	5.5%	102.3	22.0%	-15.2%	25.1µM*
Clc1cccc(-c2nnc(-c3ccccc3)o2)c1	-10.4%	20µM*	129.4	-12.1%	3.5%	0.4%
Cc1ccc(-n2c(=O)c3c(c4cc(C)ccc4n3C)n(CC(=O)Nc3ccc(F)cc3)c2=O)cc1	1.6%	/	-75.1*	-1.4%	/	-2.6%
CCOC(=O)/C(=N/Nc1ccccc1OC)N1CCCc2ccccc21	-11.8%	5.1%	-1.1	13.5%	0.3%	39.8µM*
O=C(c1cc(COc2ccc3ncccc3c2)on1)N1CCC[C@H]1CO	-3.9%	-14.5%	?	-11.0%	4.4%	4.2%
Nc1c2c(nc3sc4c(c13)CCCC4)CCCC2	-2.2%	-18.4%	-71.6*	-3.5%	-8.2%	/
Cc1cc(C)c(S(=O)(=O)NCC2CCC(C(=O)NCCc3ccccc3)CC2)c(C)c1 (stereo not given)	-5.7%[15.4 µM]	/	0.0	-10.5%	/	0.6%
CCS(=O)(=O)c1nc(S(=O)(=O)c2ccc(Cl)cc2)c(N2CCc3ccccc3C2)s1	-12.0%	-9.3%	-72.5*	9.1%	-6.0%	?
Cc1ccc2oc(=O)c3c4cc(O)c(O)c(C)c4oc3c2c1	/	/	/	/	0.1%	/
O=C(c1ccccc1)C(CN1CCCC1)c1ccccc1 (stereo not given)	-14.8%	?	-102.9*	3.55µM*	-6.8%	44.7µM*
Cc1ccc([C@H]2C(C#N)=C(N)Oc3cc(C)oc(=O)c32)o1	-8.7%	2.7%	17.2	25.1µM*	4.5%	-35.4%
CC(=O)N1CCN(c2ccc(NC(=O)c3ccc4c(c3)OCCO4)cc2)CC1	0.0%	10.7%	-23.2	/	-3.7%	8.2%
O=S(=O)(c1ccc(S(=O)(=O)N2CCCC2)cc1)N1CCCCCC1	0.3%	8.4%	12.6	/	1.0%	-19.5%
Cc1ccc(NCN2C(=O)c3ccccc3C2=O)c(C)n1	/	/	27.8	/	/	/
CC(=O)N1CCN(c2nc(-c3ccco3)c3c(c2C#N)CC(C)(C)SC3)CC1	-14.7%	6.3%	-0.9	?	-10.8%	11.2µM*
CCCCOc1cccc(C(=O)Nc2cccc(-c3nc4ncccc4o3)c2C)c1	-9.1%	/	?	?	/	-0.3%
C=C[C@]1(C)C[C@@H](OC(=O)CO)[C@]2(C)C(C)CC[C@]3(CCC(=O)[C@H]32)[C@@H](C)[C@@H]1O (stereo not given in full)	2.8%	/	/	/	/	/
CCC[C@H]1[C@@H](NS(=O)(=O)c2c(C)cc(C)cc2C)CC[C@@]23CCCN2C(=O)CCC[C@@H]13	/	/	-29.8	/	/	/
COc1cccc(NC(=O)Nc2nc(SC(C)(C)C)ns2)c1	-0.1%	-12.1%	-94.8*	-29.3%	-1.1%	13.3%
CC(=O)Nc1ccc(NC(=O)COc2cccc3ccccc23)cc1	-1.0%	-2.8%	23.2	-20.2%	/	/
SMILES	Tb PYK inh	RE007 growth inh	HCMV inh	FMDV inh	FBPA Giardia inh	Sm TGR inh
O=C(CCNC(=O)c1ccco1)NCc1ccc(F)cc1	-14.2%	38.3%	-6.1	-1.3%	/	/
CCCCCCC(=O)N(O)C1CC(=O)N(c2ccc(Cl)cc2)C1=O (stereo not given)	-23.8%	3.98µM*	-6.4	6.8%	-15.7%	0.562µM*
C[N+](C)(CCCOc1ccccc1)c1ccccc1	/	/	/	/	-15.5%[21.7 µM]	/
CCOc1ccc(NC(=O)Cn2c(CCC(=O)O)ccc2-c2ccc(Cl)cc2)cc1	0.7%	/	-2.5	-18.3%	/	0.5%
O=c1c(O[C@@H]2O[C@H](CO)[C@H](O)[C@H](O)[C@H]2O)c(-c2ccc(O)c(O)c2)oc2cc(O)cc(O)c12	/	/	/	/	?	17.5%
COc1cccc([C@H](O)Cn2cc(-c3cccc(CON=C(C)C)c3)nn2)c1	/	/	/	/	1.1%[12.9 µM]	/
CCOC(=O)c1c(C)[nH]c(C)c1S(=O)(=O)NCC(=O)N1CCN(c2cc(Cl)ccc2C)CC1	1.4%	/	-21.3	-22.5%	/	1.1%
CC1=N/C(=C/c2cccnc2)C(=O)O1	4.1%	-7.2%	?	-1.2%	5.1%	22.4µM*
O=C(O)c1ccc(N/N=C/c2ccc(-c3ccccc3)cc2)cc1	-15.9%	?	82.1	?	12.9%	-1.8%
Cn1cc([N+](=O)[O-])c(C(=O)Nc2ccc3nc(-c4ccccc4)[nH]c3c2)n1	-7.6%	-8.7%	-83.2*	16.6%	-15.9%	-4.5%
CCOn1c(-n2nc(C)cc2C)nc2ccccc2c1=O	-4.9%	6.3%	-26.1	14.3%	0.2%	-7.2%
CCCCCCCCCCCCCC[C@@H](O)[C@@H](O)[C@@H](N)CO	/	/	/	/	10.1%	/
CCN1CCN(C(c2cccc(F)c2)c2c(O)cc(C)n(CCOC)c2=O)CC1 (stereo not given)	0.3%	/	-8.9	-8.6%	/	3.98µM*
CCCCCCCCCCn1ccc(=N)cc1	2.8%	?	-99.6*	15.8µM*	1.8%	10.8%
COc1ccc(CCN2C(=O)CSC2=Nc2ccc(C(C)C)cc2)cc1OC	1.0%	-2.9%	?	20µM*	-17.4%	6.6%
COc1ccc(CN2CCc3ccc(NC(=O)CCc4ccccc4OC)cc3C2)c(O)c1	5.0%	-5.0%	-72.2*	?	-12.7%	-27.1%
Cc1c(C(=O)N(C)C2CCOC2)cnn1-c1ncc2c(n1)-c1ccccc1CCC2 (stereo not given)	/	/	/	46.1%	/	/
C/C(CCC(=O)OC[C@H]1O[C@H](C#Cc2ccccc2)C=C[C@@H]1Oc1ccc(C)cc1)=N\O[C@@H](C)CN1CCCCc2nc(C)c(C)cc21	/	/	/	/	-8.4%	35.5µM*
Cc1cc(C(=O)CSc2nnc(N)s2)c(C)n1CCc1ccc(Cl)cc1	0.7%	-2.3%	-27.0	?	-7.3%	0.0%
c1cc2c3c(cccc3c1)NC(c1ccc3c(c1)OCO3)N2	-11.4%	3.7%	78.3	23.9%	-27.9%	17.8µM*
COc1ccccc1NC(=O)c1cc(S(=O)(=O)NCCC2=CCCCC2)ccc1F	-8.8%	/	-23.3	13.5%	/	6.4%
